37 compounds from PubChem BioAssay (NCATS) can be followed below.

Inconclusive results are not listed. Where a call stands in place of a potency, no number is given. Active and inactive are the calls of the source. Calls follow the shape of the dose curve; as a rule, active = well fitted inhibition curve with a large enough effect; inconclusive = small, poorly fitted or top-dose-only effect; inactive = flat fitted curve, though single readings scatter.
Potency is read from the fitted curve at half-maximal effect.

The nature of the assay: P-glycoprotein substrates identified in KB-8-5-11 adenocarcinoma cell line, qHTS therapeutic library screen (AID 1346987). Also: nearly all actives have a fitted effect of over 65% in size. The conditions noted are these: KB-8-5-11 (P-gp overexpressing) viability, CellTiter-Glo, 72 h; series mostly up to 44.5 µM. Summed up:
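P-gp-mediated resistance screen: KB-8-5-11 cells treated 72 h with compounds in dose-response. CellTiter-Glo viability.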
A general note: qHTS replaces the single test concentration by a dilution series.
Regarding `C=C1[C@@H]2CC[C@@H](C2)C1(C)C`, the Potency entry was “inactive”.

For `CC(=O)Nc1ccc(OC(C)=O)cc1`, the Potency entry was “inactive”.

Take `NCCO/C=C/[C@H](N)C(=O)O`: the Potency result is “inactive”.

`C#C[C@]1(O)CC[C@@H]2[C@H]3CCC4=CC(=O)CC[C@H]4[C@H]3C(=C)C[C@@]21CC`: the Potency result is “inactive”.

For `CO/N=C(\C(=O)N[C@@H]1C(=O)N2C(C(=O)O)=CCS[C@H]12)c1csc(N)n1`, the Potency entry is “inactive”.

With `CC(C)=CCC/C(C)=C/C=C/C(C)=C/C=C/C(C)=C/C=C/C=C(C)/C=C/C=C(C)/C=C/C=C(\C)CCC=C(C)C`, the Potency entry is “inactive”.

Consider `CCCc1ccc(C(=O)O)cc1`, for which the Potency entry is “inactive”.

For `CC1=CC(=C(c2ccc(N)cc2)c2ccc(N)cc2)C=CC1=N`, the Potency is 14.6 µM (active).

With `CNC(=O)[C@H](Cc1c[nH]c2ccccc12)NC(=O)[C@@H](CC(=O)NO)CC(C)C`, the Potency entry is “inactive”.

Regarding `NS(=O)(=O)c1cc2c(cc1Cl)NC(Cc1ccccc1)NS2(=O)=O` (configuration not stated), the Potency result was “inactive”.

In the case of `CO/N=C(\C(=O)N[C@@H]1C(=O)N2C(C(=O)[O-])=C(C[n+]3cccc4c3CCC4)CS[C@H]12)c1csc(N)n1`, the Potency entry is “inactive”.

In the case of `CNC(=O)C[C@@H](N)C(=O)N[C@@H](C(=O)N[C@@H]1C(=O)N2[C@@H]1SC(C)(C)[C@@H]2C(=O)O)c1ccc(O)cc1`, the Potency result was “inactive”.

Take `CC(C)(C)C(=O)OCC(=O)[C@H]1CC[C@H]2[C@@H]3CCC4=CC(=O)CC[C@]4(C)[C@H]3CC[C@]12C`: the Potency result was “inactive”.

As for `Cc1cc(O)c2c(c1)O[C@@]1(C)CC[C@H]3C(C)(C)CCCC34CO[C@@H]2[C@H]41` (some centres not stated), the Potency entry was “inactive”.

Take `O=C(OCc1ccccc1)c1ccc(O)cc1`: the Potency entry is “inactive”.

Take `CC(C)c1ncc([N+](=O)[O-])n1C`: the Potency entry was “inactive”.

`CCOC(=S)SSC(=S)OCC`: the Potency result was “inactive”.

With `CC(C)[C@H](N)C(=O)OCC(CO)OCn1cnc2c(=O)[nH]c(N)nc21` (some centres not stated), the Potency entry is “inactive”.

For `CCCCC`, the Potency result is “inactive”.

Take `CC(C)OC(=O)Nc1ccc2nc(-c3cscn3)[nH]c2c1`: the Potency is 4.61 µM (active).

Regarding `S=C=Nc1ccc(N=C=S)cc1`, the Potency entry is “inactive”.

`O=C(NNCS(=O)(=O)O)c1ccncc1`: the Potency entry is “inactive”.

Regarding `C=CCN1CCCC1CNC(=O)c1cc(S(N)(=O)=O)cc(OC)c1OC` (configuration not stated), the Potency result is “inactive”.

For the compound `CO[C@H]1C=CO[C@@]2(C)Oc3c(C)c(O)c4c(O)c(cc(O)c4c3C2=O)NC(=O)/C(C)=C\C=C/[C@H](C)[C@H](O)[C@@H](C)[C@@H](O)[C@@H](C)[C@H](OC(C)=O)[C@@H]1C`, the Potency result is “inactive”.

With `CC1(O)CCC(C(C)(C)O)CC1` (configuration not stated), the Potency result was “inactive”.

In the case of `Nc1ccc(N=Nc2ccccc2)c(N)n1`, the Potency result was “inactive”.

Consider `ClC(Cl)Cl`, for which the Potency result is “inactive”.

In the case of `Oc1ccc(/C=C/c2cc(O)cc(O)c2)cc1`, the Potency result is “inactive”.

For the compound `OCl`, the Potency entry is “inactive”.

`CC(=O)N[C@@H]1C(O[C@H]2O[C@H](C(=O)O)C(O)[C@H](O)[C@H]2O)[C@H](O)[C@@H](CO)O[C@H]1O[C@@H]1C(C(=O)O)O[C@@H](O[C@H]2[C@H](O)[C@@H](CO)OC(O)[C@@H]2NC(C)=O)[C@H](O)[C@H]1O` (some centres not stated): the Potency result was “inactive”.

Turning to `O=P(O)(O)OC[C@H]1O[C@](O)(COP(=O)(O)O)[C@@H](O)[C@@H]1O`, the Potency result was “inactive”.

Turning to `Oc1ccc(Cl)c2c1CCC2`, the Potency entry is “inactive”.

Regarding `Cc1c(O)c(=O)ccn1C`, the Potency entry was “inactive”.

Consider `CCCCCCCCCCCCCCCC(=O)OC[C@H](COP(=O)([O-])OCC[N+](C)(C)C)OC(=O)CCCCCCCCCCCCCCC`, for which the Potency entry is “inactive”.

Turning to `CC(=O)Oc1cccc2c1C(=O)c1c(OC(C)=O)cc(C(=O)O)cc1C2=O`, the Potency entry is “inactive”.

Turning to `NC(=O)[C@@H]1CCCN1C(=O)[C@H](Cc1cnc[nH]1)NC(=O)[C@@H]1CCC(=O)N1`, the Potency result was “inactive”.

Take `CN1c2c(nc(N)[nH]c2=O)NCC1CNc1ccc(C(=O)NC(CCC(=O)O)C(=O)O)cc1` (configuration not stated): the Potency result was “inactive”.
